# Measurements: PubChem BioAssay (NCATS)
# Inconclusive results are not listed. Entries that show only a call come without a potency. The source made the active and inactive calls. Unless noted, the call rests on the fitted dose curve; in most records, active means well fitted curve in the direction sought with a large enough effect; inconclusive means small, poorly fitted or top-dose-only effect, or another doubt; inactive means no such curve, though single readings can be large; an effect the other way counts as inactive or inconclusive.
# Key:
# [1] = Confirmatory qHTS for small molecule stabilizers of the endoplasmic reticulum resident proteome: Secreted ER Calcium Modulated Protein (SERCaMP) assay (AID 1508628); further: potency means the concentration at half of the fitted maximal effect; nearly all actives have a fitted effect of over 40% in size
# How it was run: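 Reporter secretion upon ER calcium depletion (100 nM thapsigargin, 4 h, 37C) is measured as medium luminescence with coelenterazine, after 16 h compound pretreatment of SH-SY5Y-GLuc-SERCaMP cells; primary at three concentrations up to 38.3 uM, follow-up at 11 (up to 76.6 uM).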
# [2] = qHTS Assay for Identification of Small Molecule Agonists for Thrombopoietin (TPO) Signaling Pathway (AID 917)
# How it was run: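 Cell-based luciferase reporter screen. Mouse Ba/F3 line stably expressing human TPO receptor; IL-3 removed overnight before plating. Co-treatment with compound and EC50 TPO (26 pM), 24 hrs at 37 C, then luminescence.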
# [3] = Cytotoxicity counterscreen for inhibitors of SARS-CoV-2 cell entry (AID 1645845; calls by dose curve; further: nearly all actives have a fitted effect of over 50% in size); conditions: outcome: dose series up to 57.1 µM unless noted
# How it was run: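 After a 15 min room-temperature ATPLite 1step step, luminescence reflected ATP remaining in HEK293-ACE2 cells exposed to compound for 1 h plus 48 h at 37 C, with percent activity set by cell and no-cell controls.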
# [4] = Primary qHTS to identify inhibitors of SARS-CoV-2 cell entry (AID 1645846; calls by dose curve; further: nearly all actives have a fitted effect of over 45% in size); conditions: SARS-CoV-2 pseudovirus cell entry assay, luminescence; activity change, negative = inhibition: at 57.1 µM (top of the series) unless noted
# How it was run: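 Inhibition of spike-mediated entry was scored in human ACE2-transfected Expi293F cells. Particles were MLV-pseudotyped with Wuhan-Hu-1 S carrying a 19-aa C-terminal deletion; signal was luciferase after two days, scaled between spike PP and fusion-protein-free PP.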
# [5] = target: Glutathione peroxidase 1 (Homo sapiens) (UniProt P07203); experiment: Primary qHTS Assay for Inhibitors of Recombinant Selenoprotein Glutathione Peroxidase 1 (GPX1) (AID 1845191); further: nearly all actives have a fitted effect of over 65% in size
# Sequence of Glutathione peroxidase 1 (Homo sapiens) (P07203 whole entry, looked up): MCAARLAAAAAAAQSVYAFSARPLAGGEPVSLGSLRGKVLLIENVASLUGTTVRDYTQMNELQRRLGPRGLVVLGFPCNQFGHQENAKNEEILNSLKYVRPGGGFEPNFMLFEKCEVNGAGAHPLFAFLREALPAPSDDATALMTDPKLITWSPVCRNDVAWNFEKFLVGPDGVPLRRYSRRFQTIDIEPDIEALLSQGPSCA
# How it was run: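 GPX1 10 nM, GR 100 nM, GSH 1 mM, NADPH 0.5 mM, CHP 0.5 mM (final). 30-min cpd preincubation, RT. Ex340/Em450 read t=0, t=15 min.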
# [6] = target: Phospholipid hydroperoxide glutathione peroxidase GPX4 (Homo sapiens) (UniProt P36969); experiment: Primary qHTS Assay for Inhibitors of Recombinant Selenoprotein Glutathione Peroxidase 4 (GPX4) (AID 1845192); further: nearly all actives have a fitted effect of over 65% in size
# Sequence of Phospholipid hydroperoxide glutathione peroxidase GPX4 (Homo sapiens) (P36969 whole entry, looked up): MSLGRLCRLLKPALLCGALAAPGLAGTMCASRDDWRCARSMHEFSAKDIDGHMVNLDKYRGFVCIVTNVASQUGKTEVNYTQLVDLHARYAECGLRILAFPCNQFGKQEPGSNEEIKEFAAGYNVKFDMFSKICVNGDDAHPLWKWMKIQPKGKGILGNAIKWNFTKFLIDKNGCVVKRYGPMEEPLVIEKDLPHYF
# How it was run: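 qHTS, GR-coupled: GPX4 200 nM + cpd 30 min RT → GSH 1 mM, NADPH 0.5 mM, GR 100 nM → CHP 0.5 mM start; fluor 340/450 at t0 and t15 min; no-enzyme wells as control.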
# [7] = target: Tumor susceptibility gene 101 protein (Homo sapiens) (UniProt Q99816); experiment: qHTS Assay for Iinhibitors of HIV-1 Budding by Blocking the Interaction of PTAP/TSG101: Hit Validation (AID 651600); further: potency means the concentration at half of the fitted maximal effect; nearly all actives have a fitted effect of over 70% in size
# Sequence of Tumor susceptibility gene 101 protein (Homo sapiens) (Q99816 whole entry, looked up, the tested form may be a part): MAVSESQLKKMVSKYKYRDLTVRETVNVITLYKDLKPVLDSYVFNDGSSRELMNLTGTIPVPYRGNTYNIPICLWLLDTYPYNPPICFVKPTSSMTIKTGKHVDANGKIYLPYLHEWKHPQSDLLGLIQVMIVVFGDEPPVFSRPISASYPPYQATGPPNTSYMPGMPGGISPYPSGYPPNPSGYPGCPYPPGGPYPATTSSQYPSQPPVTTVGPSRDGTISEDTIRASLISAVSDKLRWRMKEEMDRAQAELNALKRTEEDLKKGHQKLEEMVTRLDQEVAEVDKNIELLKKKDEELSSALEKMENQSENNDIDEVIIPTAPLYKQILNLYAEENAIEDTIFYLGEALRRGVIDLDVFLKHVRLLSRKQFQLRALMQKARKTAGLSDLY
# How it was run: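 Compounds are added to the Tsg101 binding domain (10 uM final) in pH 7.5 HEPES buffer. FITC-PTAP peptide follows at 50 nM final. After 20 min at r.t., polarized FITC emission is measured.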
# [8] = target: Cytochrome P450 2D6 (Homo sapiens) (UniProt P10635); experiment: Cytochrome P450 family 2 subfamily D member 6 (CYP2D6) small molecule antagonists: luciferase biochemical (cell-free) qHTS assay (AID 1645840; active means well fitted curve in the direction sought with a large enough effect in the repeat runs; an effect the other way counts as inactive or inconclusive; further: potency means the concentration at half of the fitted maximal effect; nearly all actives have a fitted effect of over 55% in size)
# Sequence of Cytochrome P450 2D6 (Homo sapiens) (P10635 whole entry, looked up): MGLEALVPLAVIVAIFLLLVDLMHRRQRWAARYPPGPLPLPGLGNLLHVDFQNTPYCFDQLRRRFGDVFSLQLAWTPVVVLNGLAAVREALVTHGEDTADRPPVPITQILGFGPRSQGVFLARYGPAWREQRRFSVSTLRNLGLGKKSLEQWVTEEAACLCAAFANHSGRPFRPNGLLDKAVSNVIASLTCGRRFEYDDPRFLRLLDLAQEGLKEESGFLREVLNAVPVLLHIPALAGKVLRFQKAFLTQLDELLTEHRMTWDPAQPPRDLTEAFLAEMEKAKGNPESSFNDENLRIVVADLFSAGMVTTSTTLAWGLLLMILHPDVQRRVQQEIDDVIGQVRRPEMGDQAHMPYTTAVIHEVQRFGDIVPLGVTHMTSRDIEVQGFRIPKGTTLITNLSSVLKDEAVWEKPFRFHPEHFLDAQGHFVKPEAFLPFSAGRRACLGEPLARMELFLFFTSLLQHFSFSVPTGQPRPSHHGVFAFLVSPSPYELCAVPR
# How it was run: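 P450-Glo CYP2D6 system: proluciferin substrate converted by enzyme to luciferin, read by luminescence proportional to activity. Enzyme-substrate mix with compound 10 min at room temperature, then NADPH regeneration 1 h before detection reagent.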
# [9] = target: Cytochrome P450 3A4 (Homo sapiens) (UniProt P08684); experiment: Cytochrome P450 family 3 subfamily A member 4 (CYP3A4) small molecule antagonists: luciferase qHTS assay (AID 1645841; active means well fitted curve in the direction sought with a large enough effect in the repeat runs; an effect the other way counts as inactive or inconclusive; further: nearly all actives have a fitted effect of over 45% in size)
# Sequence of Cytochrome P450 3A4 (Homo sapiens) (P08684 whole entry, looked up): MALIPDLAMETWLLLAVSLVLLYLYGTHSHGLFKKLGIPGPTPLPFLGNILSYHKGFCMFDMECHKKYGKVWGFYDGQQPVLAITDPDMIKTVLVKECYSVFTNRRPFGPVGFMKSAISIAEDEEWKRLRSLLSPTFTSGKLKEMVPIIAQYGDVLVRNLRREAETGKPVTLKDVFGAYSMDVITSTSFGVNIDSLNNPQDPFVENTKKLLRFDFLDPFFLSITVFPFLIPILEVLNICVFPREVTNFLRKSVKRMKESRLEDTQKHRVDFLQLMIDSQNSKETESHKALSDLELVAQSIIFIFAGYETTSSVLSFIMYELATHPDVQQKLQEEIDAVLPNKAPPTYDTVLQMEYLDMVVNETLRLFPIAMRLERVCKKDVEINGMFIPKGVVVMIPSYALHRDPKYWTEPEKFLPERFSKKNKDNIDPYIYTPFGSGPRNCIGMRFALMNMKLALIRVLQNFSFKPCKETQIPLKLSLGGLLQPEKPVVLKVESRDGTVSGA
# How it was run: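 P450-Glo CYP3A4 enzyme with proluciferin substrate was preincubated with DMSO-dissolved compounds for 10 min at room temperature. NADPH regeneration solution started a 1 h reaction. Detection reagent stopped it, and luminescence was read after 20 min.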
# [10] = Cell Viability - LYMP2-015 (AID 971); further: nearly all actives have a fitted effect of over 55% in size
# How it was run: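 Cells are seeded at 2500 per well and incubated 5 hr at 37 C. Compounds are added across a concentration series for 24 hr at 37 C. CellTiter-Glo is added, and luminescence is read after 30 min at room temperature.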
# [11] = target: Bile acid receptor (Homo sapiens) (UniProt Q96RI1); experiment: qHTS assay for small molecule antagonists of farnesoid X receptor signaling (AID 588526; calls by dose curve)
# Sequence of Bile acid receptor (Homo sapiens) (Q96RI1 whole entry, looked up): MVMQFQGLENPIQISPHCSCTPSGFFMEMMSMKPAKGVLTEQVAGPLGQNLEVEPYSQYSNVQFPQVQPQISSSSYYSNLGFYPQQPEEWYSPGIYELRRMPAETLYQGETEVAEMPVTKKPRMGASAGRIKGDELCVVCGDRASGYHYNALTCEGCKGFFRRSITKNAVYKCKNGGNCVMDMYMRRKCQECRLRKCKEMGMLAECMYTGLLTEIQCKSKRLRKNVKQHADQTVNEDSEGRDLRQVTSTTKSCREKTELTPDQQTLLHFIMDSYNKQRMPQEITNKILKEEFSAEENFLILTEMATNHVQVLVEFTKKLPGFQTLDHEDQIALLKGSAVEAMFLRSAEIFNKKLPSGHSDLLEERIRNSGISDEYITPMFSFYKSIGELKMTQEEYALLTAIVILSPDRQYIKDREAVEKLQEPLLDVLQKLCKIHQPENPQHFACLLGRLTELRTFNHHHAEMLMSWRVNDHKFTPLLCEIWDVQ
# How it was run: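 Concentration-response titrations were fitted to the Hill equation for half-maximal inhibition and maximal response, with data normalised to 50 uM chenodeoxycholic acid and DMSO control wells. Cells: FXR-UAS-bla HEK293T, dialyzed FBS.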
# [12] = target: Luciferin 4-monooxygenase (Photinus pyralis) (UniProt P08659); experiment: Biochemical firefly luciferase enzyme assay for NPC (AID 624030);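 further: purified P. pyralis luciferase at 10 nM with luciferin and ATP substrate; nearly all actives have a fitted effect of over 70% in size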
# Sequence of Luciferin 4-monooxygenase (Photinus pyralis) (P08659 whole entry, looked up): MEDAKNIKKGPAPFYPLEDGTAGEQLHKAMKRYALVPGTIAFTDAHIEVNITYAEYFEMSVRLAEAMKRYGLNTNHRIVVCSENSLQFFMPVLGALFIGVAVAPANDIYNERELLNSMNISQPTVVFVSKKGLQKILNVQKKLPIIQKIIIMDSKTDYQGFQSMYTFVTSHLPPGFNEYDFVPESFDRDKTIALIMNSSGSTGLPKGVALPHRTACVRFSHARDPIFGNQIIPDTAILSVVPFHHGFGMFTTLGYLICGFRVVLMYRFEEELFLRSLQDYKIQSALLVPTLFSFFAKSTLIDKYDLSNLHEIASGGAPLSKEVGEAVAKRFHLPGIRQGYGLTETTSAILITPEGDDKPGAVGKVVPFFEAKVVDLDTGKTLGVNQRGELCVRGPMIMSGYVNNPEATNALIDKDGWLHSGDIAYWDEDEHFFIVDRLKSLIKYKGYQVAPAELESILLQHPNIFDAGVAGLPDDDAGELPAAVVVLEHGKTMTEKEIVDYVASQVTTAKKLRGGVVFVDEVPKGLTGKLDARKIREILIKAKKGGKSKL
# How it was run: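 Counter-screen for direct inhibition of the luciferase enzyme by approved-drug library compounds, run at 10 nM enzyme in 50 mM Tris acetate (final). Luminescence was read within 5 min of enzyme-buffer addition and normalized to PTC124 versus DMSO (0%).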
# [13] = S16 Schwann cell viability assay (CellTiter-Glo assay) (AID 624031);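 further: cellular ATP luminescence as a viability measure; nearly all actives have a fitted effect of over 70% in size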
# How it was run: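 CellTiter-Glo ATP luminescence counter-screen in untransfected S16 rat Schwann cells, 24h compound exposure at 37 degree Celsius after overnight seeding (500-750 cells/well); response scaled between cell-free wells and DMSO (0% activity), curves classed by r2 and magnitude.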
# CP191 = experiment: qHTS profiling for inhibitors of Plasmodium falciparum proliferation (AID 504749); further: nearly all actives have a fitted effect of over 60% in size; conditions: P. falciparum in erythrocytes, SYBR Green DNA, 72 h; series mostly up to 28.7 µM
# How it was run: (§1)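 Quantitative HTS: compounds pinned into medium, infected erythrocytes added (0.3% parasitemia, 2.5% hematocrit), 72 h culture at 37 C under 5% CO2. Saponin/Triton lysis with SYBR Green I, overnight RT, then fluorescence read.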
# CP260 = experiment: as above; conditions: P. falciparum in erythrocytes, SYBR Green DNA, 72 h; series mostly up to 28.7 µM
# How it was run: as §1
# CP335 = experiment: as above; conditions: P. falciparum in erythrocytes, SYBR Green DNA, 72 h; series mostly up to 12.8 µM
# How it was run: as §1
# Dd2 = experiment: as above; conditions: P. falciparum in erythrocytes, SYBR Green DNA, 72 h; series mostly up to 28.7 µM
# How it was run: as §1
# ICS = experiment: as above; conditions: P. falciparum in erythrocytes, SYBR Green DNA, 72 h; series mostly up to 28.7 µM
# How it was run: as §1
# JCK = experiment: as above; conditions: P. falciparum in erythrocytes, SYBR Green DNA, 72 h; series mostly up to 28.7 µM
# How it was run: as §1
# [14] = S16 Schwann cell PMP22 intronic element firefly luciferase assay (AID 624032); further: nearly all actives have a fitted effect of over 30% in size; further: potency means the concentration at half of the fitted maximal effect
# How it was run: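 Rat S16 Schwann cells stably carrying a PMP22 intronic element-driven Fluc reporter were seeded overnight, then exposed to compounds for 24 h at 37 °C. Luminescence was normalized to PTC124 (positive control) and DMSO (0% activity).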
smiles,measurement,setting,value
CC(C)C1C(=O)N2CCC[C@H]2[C@]2(O)O[C@](NC(=O)[C@@H]3C=C4c5cccc6[nH]cc(c56)C[C@H]4N(C)C3)(C(C)C)C(=O)N12 (some centres undefined),Potency,[1],31.6 µM (active)
CCc1c(C(=O)OC)ncc2[nH]c3cc(OC)c(OC)cc3c12,outcome,[2],inactive
O=C(O)C1=CCCN(CCOC(c2ccc(C(F)(F)F)cc2)c2ccc(C(F)(F)F)cc2)C1,Potency,[3],inactive
same,"activity change, negative = inhibition",[4],-6.97%
same,Potency,[5],inactive
same,Potency,[6],inactive
CC1=NCCc2c1[nH]c1cc(O)ccc21,Potency,[7],3.26 µM (active)
same,Potency,[8],12 µM (active)
same,outcome,[9],inactive
CNC(=O)O/N=C/C(C)(C)SC,Potency,[10],inactive
same,outcome,[11],inactive
C[C@]12CC[C@H](O)CC1=CCC1C2CC[C@]2(C)C(=O)CC[C@@H]12 (some centres undefined),Potency,[12],inactive
same,Potency,[13],inactive
same,Potency,CP191,inactive
same,Potency,CP260,inactive
same,Potency,CP335,inactive
same,Potency,Dd2,inactive
same,Potency,ICS,inactive
same,Potency,JCK,inactive
CC(C)C[C@H]1C(=O)N2CCCC2[C@]2(O)O[C@](NC(=O)[C@@H]3C=C4c5cccc6[nH]c(Br)c(c56)C[C@H]4N(C)C3)(C(C)C)C(=O)N12 (some centres undefined),Potency,[14],8.09 µM (active)
C[N+]1([O-])[C@@H]2CC(OC(=O)[C@@H](CO)c3ccccc3)C[C@@H]1[C@H]1O[C@H]12 (some centres undefined),Potency,[12],inactive
same,Potency,[13],inactive
same,Potency,[14],inactive
same,Potency,CP191,inactive
same,Potency,CP260,inactive
same,Potency,CP335,inactive
same,Potency,Dd2,inactive
same,Potency,ICS,inactive
same,Potency,JCK,inactive
